Results published in PubChem BioAssay (NCI).
Compounds without any hit were thinned out: in the full panel of roughly 79,000, 15% have a hit. Active and inactive are the calls of the source. Rule as the data show it: active = growth inhibition above about 70%; inactive = the rest.

How the values were obtained:
[1] = NCI Yeast Anticancer Drug Screen. Data for the rad52 strain (AID 147);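 also: 0% = growth of vehicle-treated control cultures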; details: S. cerevisiae rad52 mutant growth inhibition, hits give high values
Outline: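 Here a repair-compromised yeast strain receives each compound; its growth is then quantified and normalised to vehicle-only controls.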

[2] = NCI Yeast Anticancer Drug Screen. Data for the wt1 strain (AID 149);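 also: 0% = growth of vehicle-treated wt1 cultures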; details: S. cerevisiae wt1 strain (SPY 50644) growth inhibition, hits give high values
Outline: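 Using yeast strain wt1, compound-induced growth inhibition was determined against vehicle-treated cultures.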

[3] = NCI Yeast Anticancer Drug Screen. Data for the rad50EPP+ strain (AID 151);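 also: 0% = growth of vehicle-treated control cultures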; details: S. cerevisiae rad50 mutant strain, hits give high values
Outline: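 Read-out is yeast growth inhibition relative to vehicle; cells used were the rad50EPP+ strain.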

[4] = NCI Yeast Anticancer Drug Screen. Data for the mgt1 strain (AID 153); details: S. cerevisiae mgt1 mutant growth inhibition, hits give high values
Outline: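 Measured: inhibition of mgt1 yeast growth by compound, normalized to vehicle-treated cultures.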

[5] = NCI Yeast Anticancer Drug Screen. Data for the rad50 strain (AID 155);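 also: 0% = growth of vehicle-only cultures of the same strain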; details: S. cerevisiae rad50 strain growth inhibition, hits give high values
Outline: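 Relative growth inhibition (compound vs vehicle) was measured in yeast with a defined repair-gene alteration.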

[6] = NCI Yeast Anticancer Drug Screen. Data for the mec2-1 strain (AID 157); details: S. cerevisiae mec2-1 strain, hits give high values
Outline: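 Using mec2-1 yeast: add compound, measure growth, express inhibition versus vehicle-treated cultures.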

[7] = NCI Yeast Anticancer Drug Screen. Data for the rad14 strain (AID 159);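 also: 0% = growth of vehicle-treated control cultures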; details: S. cerevisiae rad14 strain growth inhibition, hits give high values
Outline: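 Screen for anticancer potential: a yeast strain altered in DNA damage repair is grown with compound, and reduced growth is quantified against vehicle controls.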

[8] = NCI Yeast Anticancer Drug Screen. Data for the sgs1 mgt1 strain (AID 161);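 also: 0% = growth of cultures given vehicle only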; details: S. cerevisiae sgs1 mgt1 strain, hits give high values
Outline: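 This yeast growth screen uses a strain with defined DNA-repair lesions; compound-treated growth is compared with vehicle-treated growth.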

[9] = NCI Yeast Anticancer Drug Screen. Data for the CLN2oe strain (AID 163);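 also: 0% = growth of vehicle-only control cultures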; details: S. cerevisiae CLN2oe strain, hits give high values
Outline: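 Whole-cell yeast growth assay. A strain engineered for altered cell-cycle control received compound, and inhibition relative to vehicle-treated cultures was recorded.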

[10] = NCI Yeast Anticancer Drug Screen. Data for the bub3 strain (AID 167); details: S. cerevisiae bub3 mutant strain, hits give high values
Outline: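 Screening used yeast with an engineered genetic alteration affecting cell cycle control. Compound-exposed cultures were compared with vehicle cultures, and reduced growth was taken as inhibition.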

[11] = NCI Yeast Anticancer Drug Screen. Data for the wt2 strain (AID 169);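 also: 0% = growth of vehicle-treated yeast cultures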; details: S. cerevisiae wt2 strain growth inhibition, hits give high values
Outline: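 Treated yeast vs. vehicle-treated yeast: growth inhibition determined.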

[12] = NCI Yeast Anticancer Drug Screen. Data for the mlh1 strain (AID 171);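 also: 0% = growth of vehicle-treated control cultures of the same strain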; details: S. cerevisiae mlh1 strain growth inhibition, hits give high values
Outline: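 A yeast strain with a defined genetic lesion serves as the test organism. Cultures receive compound or vehicle, and growth is measured.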

[13] = NCI Yeast Anticancer Drug Screen. Data for the sgs1 strain (AID 173);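 also: 0% = growth of vehicle-only control cultures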; details: S. cerevisiae sgs1 mutant, hits give high values
Outline: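 A genetically defined yeast mutant is incubated with the test compound, and its growth is compared to that of the same strain given vehicle.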

[14] = NCI Yeast Anticancer Drug Screen. Data for the mlh1 rad18 strain (AID 175); details: S. cerevisiae mlh1 rad18 strain growth inhibition, hits give high values
Outline: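 Steps: expose repair-defective yeast to compound; measure growth; express inhibition against vehicle-treated controls.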

[15] = NCI Yeast Anticancer Drug Screen. Data for the rad18 strain (AID 177); details: S. cerevisiae rad18 mutant growth inhibition, hits give high values
Outline: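 Measured value is growth inhibition of a yeast strain bearing a DNA repair alteration, referenced to vehicle-treated cells.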

[16] = at 5.0 µM (retest, dose inferred, filed as 0.5)
[17] = at 50.0 µM (retest, dose inferred, filed as 5.0)

Measured: growth inhibition

COC1CCC(O)C(/C=C/[N+](=O)[O-])C1 (stereo not given)
active: [1]; at 3.7 µM 81% | [1]; at 11.0 µM 99% | [1]; at 33.0 µM 99% | [1]; at 100.0 µM 99% | [2]; at 11.0 µM 99% | [2]; at 33.0 µM 99% | [2]; at 100.0 µM 99% | [3]; at 33.0 µM 94% | [3]; at 100.0 µM 99% | [4]; at 11.0 µM 99% | [4]; at 33.0 µM 100% | [4]; at 100.0 µM 99% | [5]; at 3.7 µM 83% | [5]; at 11.0 µM 99% | [5]; at 33.0 µM 99% | [5]; [17] 99% | [5]; at 50.0 µM 98.7% | [5]; at 100.0 µM 99% | [6]; at 11.0 µM 100% | [6]; at 33.0 µM 99% | [6]; [17] 100% | [6]; at 50.0 µM 99.6% | [6]; at 100.0 µM 99% | [7]; at 11.0 µM 99% | [7]; at 33.0 µM 99% | [7]; at 100.0 µM 99% | [8]; [17] 100% | [8]; at 50.0 µM 98.2% | [9]; at 11.0 µM 99% | [9]; at 33.0 µM 99% | [9]; at 100.0 µM 99% | [10]; [16] 79% | [10]; at 11.0 µM 99% | [10]; at 33.0 µM 99% | [10]; [17] 100% | [10]; at 50.0 µM 98.7% | [10]; at 100.0 µM 99% | [11]; at 11.0 µM 99% | [11]; at 33.0 µM 99% | [11]; at 100.0 µM 99% | [12]; at 3.7 µM 79% | [12]; at 11.0 µM 99% | [12]; at 33.0 µM 99% | [12]; at 100.0 µM 100% | [13]; at 11.0 µM 99% | [13]; at 33.0 µM 99% | [13]; at 100.0 µM 98% | [14]; [16] 79% | [14]; [17] 99% | [14]; at 50.0 µM 98.2% | [15]; at 11.0 µM 99% | [15]; at 33.0 µM 99% | [15]; at 100.0 µM 99%
inactive: [1]; at 1.2 µM 27% | [2]; at 1.2 µM 3% | [2]; at 3.7 µM 18% | [3]; at 1.2 µM 6% | [3]; at 3.7 µM 19% | [3]; at 11.0 µM 56% | [4]; at 1.2 µM 8% | [4]; at 3.7 µM 63% | [5]; at 1.2 µM 29% | [5]; [16] 50% | [6]; at 1.2 µM 5% | [6]; at 3.7 µM 42% | [6]; [16] 21% | [7]; at 1.2 µM 7% | [7]; at 3.7 µM 42% | [8]; [16] 67% | [9]; at 1.2 µM 0% | [9]; at 3.7 µM 15% | [10]; at 1.2 µM 4% | [10]; at 3.7 µM 32% | [11]; at 1.2 µM 9% | [11]; at 3.7 µM 66% | [12]; at 1.2 µM 13% | [13]; at 1.2 µM 13% | [13]; at 3.7 µM 68% | [15]; at 1.2 µM 12% | [15]; at 3.7 µM 65%
